Measured values reported in PubChem BioAssay AID1159580 (chemical genetic matrix, 2015).
Several values for one entry are separate records, joined by “and”; a condition that tells them apart may be missing. Equal values may be shown once. In all, about 5,500 compounds went through this assay and about 2,000 (36%) were called active. About 18% were inconclusive and are not listed. Rule as the data show it: active = normalized growth mostly below about 0.91 (no sharp cut-off); inconclusive = no clear call, values can overlap the other calls; inactive = mostly above about 0.92. The list shows a part of the results.

Experiment: chemical genetic growth profiling, strain panel (AID 1159580);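 also: tested at 20 µM; growth read once vehicle control cultures reached saturation at 30 °C; 1 = growth at the plate median or of vehicle wells; lower values mean less growth of the strain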
Settings: S. cerevisiae deletion strains, growth OD

Measured: normalized growth

COc1ccc(-c2cc(C(F)F)nn2-c2ccc(S(N)(=O)=O)cc2)cc1F
inactive: locus YAL013W, strain DEP1, active compounds read low 1 | locus YAL021C, strain ccr4, active compounds read low 0.991 | locus YAL026C, strain drs2, active compounds read low 1.02 | locus YAL030W, strain snc1, active compounds read low 1.01 | locus YBL061C, strain skt5, active compounds read low 1 | locus YBR009C, strain hhf1, active compounds read low 1 | locus YBR021W, strain FUR4, active compounds read low 1.02 | locus YBR023C, strain chs3, active compounds read low 0.992 | locus YBR171W, strain sec66, active compounds read low 1.01 | locus YBR229C, strain ROT2, active compounds read low 1.01 | locus YBR231C, strain swc5, active compounds read low 1.01 | locus YBR279W, strain paf1, active compounds read low 1 | locus YCL011C, strain gbp2, active compounds read low 1.01 | locus YCL016C, strain dcc1, active compounds read low 0.992 | locus YCL029C, strain bik1, active compounds read low 1.01 | locus YCL069W, strain vba3, active compounds read low 1 | locus YCR088W, strain abp1, active compounds read low 1 | locus YDL005C, strain med2, active compounds read low 1 | locus YDL035C, strain GPR1, active compounds read low 1.02 | locus YDL040C, strain nat1, active compounds read low 1.01 | locus YDL074C, strain BRE1, active compounds read low 0.997 | locus YDL101C, strain DUN1, active compounds read low 1 | locus YDL134C, strain PPH21, active compounds read low 0.994 | locus YDL185W, strain tfp1, active compounds read low 1.01 | locus YDL192W, strain arf1, active compounds read low 1.01 | locus YDR001C, strain nth1, active compounds read low 1.02 | locus YDR069C, strain doa4, active compounds read low 1.01 | locus YDR101C, strain arx1, active compounds read low 1.01 | locus YDR137W, strain rgp1, active compounds read low 1.04 | locus YDR150W, strain NUM1, active compounds read low 0.999 | locus YDR159W, strain sac3, active compounds read low 1.01 | locus YDR162C, strain NBP2, active compounds read low 0.988 | locus YDR195W, strain ref2 0.988 | locus YDR297W, strain sur2, active compounds read low 1.01 | locus YDR318W, strain mcm21, active compounds read low 1.02 | locus YDR334W, strain swr1, active compounds read low 1.02 | locus YDR335W, strain msn5, active compounds read low 1 | locus YDR388W, active compounds read low 1.02 | locus YDR392W, strain spt3, active compounds read low 0.922 | locus YDR502C, strain sam2, active compounds read low 0.996 | locus YEL003W, strain gim4, active compounds read low 1 | locus YEL037C, strain rad23, active compounds read low 1.01 | locus YEL061C, strain CIN8 (second series), active compounds read low 1.01 | locus YEL061C, strain CIN8, active compounds read low 1 | locus YER015W, strain faa2, active compounds read low 0.987 | locus YER016W, strain bim1, active compounds read low 1 | locus YER110C, active compounds read low 1.03 | locus YER111C, strain swi4, active compounds read low 0.999 | locus YER155C, strain BEM2 (second series), active compounds read low 0.887 | locus YER155C, strain BEM2, active compounds read low 0.998 | locus YER167W, strain BCK2, active compounds read low 1.01 | locus YFR010W, strain ubp6, active compounds read low 1.02 | locus YGL078C, strain dbp3, active compounds read low 0.996 | locus YGL086W, strain mad1, active compounds read low 1.03 | locus YGL167C, strain pmr1, active compounds read low 0.999 | locus YGL173C, strain kem1, active compounds read low 0.998 | locus YGL227W, strain vid30, active compounds read low 1.01 | locus YGL240W, strain doc1, active compounds read low 0.961 | locus YGL248W, strain PDE1, active compounds read low 0.997 | locus YGL253W, strain hxk2, active compounds read low 1.01 | locus YGR078C, strain PAC10, active compounds read low 0.994 | locus YGR135W, strain pre9, active compounds read low 0.982 | locus YGR229C, strain SMI1, active compounds read low 0.989 | locus YGR252W, strain gcn5, active compounds read low 1.08 | locus YHR013C, strain ard1, active compounds read low 1.06 | locus YHR027C, strain rpn1, active compounds read low 1.01 | locus YHR030C, strain SLT2, active compounds read low 1.01 and 1.05 | locus YHR079C, strain IRE1 (second series), active compounds read low 1.02 | locus YHR079C, strain IRE1, active compounds read low 1.06 | locus YHR094C, strain hxt1, active compounds read low 1.01 | locus YHR129C, strain ARP1, active compounds read low 1 | locus YHR142W, strain chs7, active compounds read low 0.999 | locus YHR200W, strain rpn10, active compounds read low 1.02 | locus YIL066C, strain RNR3, active compounds read low 1.01 | locus YIL073C, strain SPO22, active compounds read low 1.07 | locus YIL125W, strain kgd1, active compounds read low 1.01 | locus YIR030C, strain dcg1, active compounds read low 1.01 | locus YJL092W, strain hpr5, active compounds read low 1 | locus YJL095W, strain BCK1 (second series), active compounds read low 0.997 | locus YJL095W, strain BCK1, active compounds read low 0.996 and 1.02 | locus YJL115W, strain asf1, active compounds read low 1.01 | locus YJL129C, strain trk1, active compounds read low 0.967 | locus YJL134W, strain LCB3, active compounds read low 1 | locus YJL154C, strain vps35, active compounds read low 0.999 | locus YJL164C, strain tpk1, active compounds read low 0.992 | locus YJL166W, strain qcr8, active compounds read low 0.984 | locus YJL168C, strain set2, active compounds read low 1.02 | locus YJL187C, strain SWE1 (second series), active compounds read low 0.995 | locus YJL187C, strain SWE1, active compounds read low 1 | locus YJR043C, strain POL32, active compounds read low 1.03 | locus YJR066W, strain TOR1, active compounds read low 1.01
